NS1 inh: influenza NS1 inhibition; Potency, µM (titrated, usually from 46.1 µM), for inactives: top-dose activity, positive = more growth; AID 2326; actives 0.4% (n = 270,000); calls by dose curve; further: actives are rising curves; nearly all actives have a fitted effect of over 50% in size
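Growth recovery, yeast-based: influenza A NS1 expressed in S. cerevisiae causes slow growth, and suppressors are detected by OD600. The parent strain without NS1 is used as positive control.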
Sm TGR inh: inhibitors of Schistosoma mansoni thioredoxin glutathione reductase; purified TGR, DTNB reduction, TNB absorbance 405 nm; Q962Y6; actives 3% (n = 360,000); Potency, µM (titrated, usually from 114 µM), for the others: at the highest dose activity change, negative = inhibition, hits mostly inhibitors; AID 485364; further: on the % scale 0 is the no-effect control and ±100 the full control effect; nearly all actives have a fitted effect of over 60% in size
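TGR 20 nM + NADPH 100 uM (dispensed conc.), cpd preinc 15 min RT; start with NADPH (500 uM addition) then DTNB (15 mM addition). Kinetic TNB absorbance, 405 nm filter. Four-parameter Hill fit across titration.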
Pf growth 96h: P. falciparum growth inhibition at 96 hour, primary screen for plastid delayed-death inhibitors; P. falciparum luciferase reporter growth, 96 h; Potency, µM (highest dose often 28.7 µM), for inactives: top-dose activity change, negative = inhibition, usual class: inhibitors; actives 6.9% (n = 320,000); AID 504834; further: on the % scale 0 is the no-effect control and ±100 the full control effect
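Two parasite generations (96 h, 37 C, 5% CO2) of compound exposure in infected erythrocytes (0.05% parasitemia, 2% hematocrit). Luciferase-reporter P. falciparum; decreased luminescence indicates inhibited growth, aimed at apicoplast-acting delayed death.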
Pf growth 48h: inhibits P. falciparum growth in the first generation, 48 h; P. falciparum luciferase growth in erythrocytes, 48 h; Potency, µM (highest dose often 28.7 µM), without a hit: top-dose activity change, negative = inhibition, actives largely listed as inhibitors; actives 5.9% (n = 310,000); AID 504832; further: on the % scale 0 is the no-effect control and ±100 the full control effect
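Luminescence readout; reporter = integrated firefly luciferase in P. falciparum. RBC culture at 2% hematocrit, 0.1% parasitemia final, 37 C/5% CO2; decreased signal taken as growth inhibition.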
AMA1-RON2 inh: inhibitors of Plasmodium falciparum AMA1-RON2 interaction; Potency, µM (doses to about 58.2 µM), for inactives: top-dose activity change, negative = inhibition, usual class: inhibitors; actives 0.2% (n = 360,000); AlphaScreen AMA1-biotinylated RON2 peptide binding; AID 720542;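 further: 0% = vehicle wells and -100% = peptide control; nearly all actives have a fitted effect of over 45% in size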
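AMA1 (3D7) with his tag at 25 nM final met compounds first, then biotinylated RON2 peptide at 25 nM; detection used donor plus acceptor beads, 10 µg/mL apiece, read by AlphaScreen after 30 min at room temperature.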
Numbers without * were called inactive; ? = inconclusive; nt = no result given. Only some compounds are listed: those with a hit (about 11% of all), similar ones and a draw of the others. Unless noted, the call rests on the fitted dose curve; in most records, active means well fitted curve in the direction sought with a large enough effect; inconclusive means small, poorly fitted or top-dose-only effect, or another doubt; inactive means no such curve, though single readings can be large; an effect the other way counts as inactive or inconclusive. Potency means the concentration at half of the fitted maximal effect.

SMILES | NS1 inh | Sm TGR inh | Pf growth 96h | Pf growth 48h | AMA1-RON2 inh
O=C1c2ccccc2OC2(C=Cc3ccccc3O2)N1Cc1ccccc1 (stereo not given) | 2% | -3% | 4.1µM* | nt | -4%
CN(c1ccc(C(=O)NC2CCCC2)cc1)S(=O)(=O)c1ccc(Cl)cc1 | 11% | -24% | 33% | -19% | 4%
CCOc1ccc(-c2nc(CSCC(=O)NC3CC3)c(C)o2)cc1 | -4% | -13% | 23% | 13µM* | -5%
COc1ccc(-c2nc(S(=O)(=O)c3ccc(C)cc3)c(N3CCCC3)o2)cc1 | -14% | 2µM* | ? | 21% | -9%
COc1ccc(-c2c[n+]3c(n2-c2c(C)n(C)n(-c4ccccc4)c2=O)CCCCC3)cc1 | nt | ? | 14% | ? | -12%
Clc1ccccc1Cc1cn2cc(-c3ccccc3)nc2s1 | nt | 9% | nt | nt | nt
Cc1cc(C(=O)Nc2nc(-c3ccccn3)cs2)ccc1[N+](=O)[O-] | 5% | -4% | ? | 9.3µM* | 3%
COc1ccc(-c2cnnc(N/N=C/c3ccc(-c4ccc([N+](=O)[O-])cc4)o3)n2)cc1 | nt | -13% | 8% | 2.9µM* | -2%
COc1cnc(-c2ccccc2)nc1Oc1ccc(Cl)cc1C | nt | 9% | -8% | -26% | 13%
CCOc1ccc(NC(=O)c2c(NCc3ccc(C)o3)sc3c2CCCCC3)cc1 | nt | 8.9µM* | nt | nt | nt
COc1cc(-c2cc(C(=O)Nc3ccc(S(=O)(=O)NCc4ccco4)cc3)c3ccccc3n2)cc(OC)c1OC | 21% | -23% | 17µM* | 10µM* | 3%
CCCCc1nn2c(=O)cc(COC(=O)CNC(=O)c3ccccc3C)nc2s1 | nt | 11% | nt | nt | nt
N#Cc1ccccc1Cn1cc(/C=C/[N+](=O)[O-])c2ccccc21 | -5% | -31% | 21% | 9.3µM* | -9%
CCc1cc(C(=O)Nc2cc(S(=O)(=O)N(CC)CC)ccc2N2CCN(C)CC2)sc1C | nt | -14% | 2.6µM* | ? | 12%
Cc1cc(C)n(-c2nc(NCCCN(C)C)c3c4c(sc3n2)COC(C)(C)C4)n1 | 3% | 5% | -1% | ? | 30%
COc1ccc(C2CC(c3ccccc3O)=NN2C(=O)c2ccccc2)cc1OC (stereo not given) | 5% | -1% | 4.1µM* | 6.6µM* | -4%
Fc1ccccc1Sc1ccccc1CNC1=NCCN1 | -34% | 1% | 10µM* | ? | 17%
Cn1nnnc1SCCNCc1ccccc1OCc1ccc(Cl)cc1 | 14% | 7% | 12µM* | ? | ?
CCOC(=O)C(C)N1C(=O)S/C(=C/c2cc(C)n(-c3ccncc3)c2C)C1=O (stereo not given) | 1% | 18% | 13µM* | ? | -22%
O=C(NNC(=O)c1cnccn1)c1ccc(Cl)c(Cl)c1 | -34% | -9% | 3.7µM* | ? | 122%
O=C(O)CCN1C(=O)C2C3c4ccccc4C(c4ccccc43)C2C1=O (stereo not given) | -1% | 0% | 23% | -6% | -5%
COC(=O)[C@@]1(Cc2ccc(F)cc2)[C@H]2c3cc(C(=O)N(C)C)n(CCO)c3C[C@H]2CN1C(=O)c1ccccc1 | nt | nt | nt | nt | -3%
CCSC1=C(C#N)C2(CCCCC2)C2=C(CC(C)(C)CC2=O)N1 | 5% | 13% | ? | 15% | -4%
Cc1ccc(NC(=O)CN2C(=O)NC(C)(CC(C)C)C2=O)c(Br)c1 (stereo not given) | nt | nt | nt | nt | -9%
Cc1ccc(C)c(NC(=O)C(Sc2nncn2C)c2ccccc2)c1 (stereo not given) | 0% | 89µM* | ? | -5% | 10%
CC(C)[C@@H](NC(=O)C1CCN(C(=O)[C@@H]2CCCN2C(=O)OC(C)(C)C)CC1)C(=O)NCc1ccc(F)cc1 | -27% | 0% | ? | 14% | 1%
O=C1C=C(NCc2ccc(Cl)cc2)CCC1 | 1% | 10% | -80% | 8% | 13%
CC(=O)c1ccc(-c2ccc(C(=O)NC3CC(C)(C)NC(C)(C)C3)o2)cc1 | nt | ? | ? | ? | -7%
O=C(CCn1cnnn1)Nc1cc(C(F)(F)F)cc(C(F)(F)F)c1 | nt | -9% | nt | nt | nt
Cc1ccc2oc(-c3cc(NC(=O)Cc4ccccc4)ccc3Cl)nc2c1 | nt | 1% | nt | nt | nt

Screens from PubChem BioAssay.
